# Source: the supplement of paper PMC9694430
# Key:
# Assay in all cases: thermal shift delta Tm vs DMSO control; higher = stronger stabilization (binding)
# Conditions in all cases: 12.5 µM; protein concentration 2 µM
# [1] = test system: LOC_OS04G57630-cb004
# Summary of the method: (§1)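 Rice kinase domain constructs, made in E. coli and purified, were placed in 96-well plates at 2 μM in 19.5 μl of 100 mM potassium phosphate pH 7.5, 150 mM NaCl, 10% glycerol and 5 × SYPRO Orange, with compound in DMSO. A temperature ramp from 25°C to 95°C at 0.05°C/s was used for differential scanning fluorimetry. The melting temperature shift is a triplicate mean compared with DMSO-only protein, derived from Boltzmann fits.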
# [2] = test system: LOC_OS05G07850-cb002
# Summary of the method: as §1
# [3] = test system: LOC_OS05G16824-cb004
# Summary of the method: as §1
# [4] = test system: LOC_OS05G28520-cb001
# Summary of the method: as §1
# [5] = test system: LOC_OS05G30820-cb001
# Summary of the method: as §1
# [6] = test system: LOC_OS05G43570-cb004
# Summary of the method: as §1
# [7] = test system: LOC_OS06G16330-cb003
# LOC_OS06G16330-cb003, sequence (as listed by the source): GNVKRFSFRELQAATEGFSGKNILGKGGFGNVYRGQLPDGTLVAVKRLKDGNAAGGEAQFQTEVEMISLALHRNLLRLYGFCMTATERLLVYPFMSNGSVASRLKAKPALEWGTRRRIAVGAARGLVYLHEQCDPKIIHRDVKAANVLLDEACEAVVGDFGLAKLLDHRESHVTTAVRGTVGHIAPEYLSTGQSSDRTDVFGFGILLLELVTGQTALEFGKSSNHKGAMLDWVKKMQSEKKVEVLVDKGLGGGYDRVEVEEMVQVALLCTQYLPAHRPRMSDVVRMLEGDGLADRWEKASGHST
# Summary of the method: as §1
# [8] = test system: T1, LOC_OS06G22820-cb001
# T1 sequence (whole entry): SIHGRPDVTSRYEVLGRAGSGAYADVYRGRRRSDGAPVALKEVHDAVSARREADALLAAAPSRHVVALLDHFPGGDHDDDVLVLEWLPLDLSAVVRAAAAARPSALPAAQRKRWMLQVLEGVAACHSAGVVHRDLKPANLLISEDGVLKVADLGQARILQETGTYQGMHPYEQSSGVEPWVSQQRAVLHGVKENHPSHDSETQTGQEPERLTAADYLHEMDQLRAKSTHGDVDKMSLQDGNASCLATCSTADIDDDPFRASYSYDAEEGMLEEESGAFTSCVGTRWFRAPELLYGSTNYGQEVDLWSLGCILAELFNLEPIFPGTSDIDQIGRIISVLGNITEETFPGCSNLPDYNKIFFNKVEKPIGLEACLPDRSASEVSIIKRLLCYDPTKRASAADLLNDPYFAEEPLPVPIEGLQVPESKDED
# Summary of the method: as §1
# [9] = test system: LOC_OS07G06570-cb004
# Summary of the method: as §1
# [10] = test system: LOC_OS07G07230-cb001
# Summary of the method: as §1
# 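Also: purified Escherichia coli-expressed rice kinase domain construct.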
Compound,thermal shift delta Tm [1] [°C],thermal shift delta Tm [2] [°C],thermal shift delta Tm [3] [°C],thermal shift delta Tm [4] [°C],thermal shift delta Tm [5] [°C],thermal shift delta Tm [6] [°C],thermal shift delta Tm [7] [°C],thermal shift delta Tm [8] [°C],thermal shift delta Tm [9] [°C],thermal shift delta Tm [10] [°C]
COc1cc(Nc2ncc(F)c(Nc3ccc4c(n3)NC(=O)C(C)(C)O4)n2)cc(OC)c1OC [R406 (free base)],2.15,13,12.6,0.85,1.44,0.79,14.8,0.44,0.75,-0.18
CCCCCCCCCC(=O)CC(O)S(=O)(=O)O (stereo not drawn) [Sodium Houttuyfonate],0.61,0.71,-0.1,0.13,0.21,0.52,-8.96,-0.11,0.7,0.34
CN1CCN(c2nc(C3=C(c4c[nH]c5ccccc45)C(=O)NC3=O)c3ccccc3n2)CC1 [Sotrastaurin],-0.06,5.2,1.64,0.09,0.74,1.24,0.19,0.49,0.81,-0.05
CN1CCN(CCOc2cc(OC3CCOCC3)c3c(Nc4c(Cl)ccc5c4OCO5)ncnc3c2)CC1 [Saracatinib (AZD0530)],0.78,7.68,3.59,0.24,0.41,0.7,7.52,0.89,1.29,0.13
CC(C)(C)c1ccc(S(=O)(=O)/C=C/C#N)cc1,0.92,0.97,,-0.58,-0.04,0.04,0.83,-0.39,0.39,-0.18
CN1c2ccccc2C(=O)Nc2cnc(Nc3ccc(N4CCC(O)CC4)cc3)nc21,2.68,11.7,3.76,0.16,1.15,0.33,8.37,0.43,0.89,1.4
C=CC(=O)N[C@H]1CCOC[C@H]1Nc1ncc2cc(-c3c(Cl)c(OC)cc(OC)c3Cl)ccc2n1,0.02,0.63,,0.07,0,-0.08,-0.57,0.4,0.52,0.76
c1ccc(-c2[nH]ncc2-c2ccnc3ccccc23)nc1,0.26,3.02,0.42,0.19,0.24,0.65,-2.93,0.08,0.81,0.53
COc1ccc(/C=C/C(=O)C2(C(=O)/C=C/c3ccc(OC)c(OC)c3)CCCCC2)cc1OC,-0.06,0.62,-3.56,0.12,0.75,0.25,-0.37,0.49,2.62,0.7
C=CC(=O)Nc1cc(Nc2nccc(-c3c[nH]c4ccccc34)n2)c(OC)cc1N(C)CCN(C)C,0.51,11,-1.05,0.61,0.72,0.75,6.67,0.58,1.6,0.9
O=C(O)c1cc(O)c2c(c1)[C@@H]([C@H]1c3cc(C(=O)O)cc(O)c3C(=O)c3c(O[C@@H]4O[C@H](CO)[C@@H](O)[C@H](O)[C@H]4O)cccc31)c1cccc(O[C@@H]3O[C@H](CO)[C@@H](O)[C@H](O)[C@H]3O)c1C2=O [Sennoside B],-0.43,-1.7,,2.58,0.73,1.55,-0.98,1.61,4.56,-0.03
Cc1csc(-c2nnc(Nc3ccc(Oc4ncccc4-c4ccnc(N)n4)cc3)c3ccccc23)c1,0.49,6.74,1.04,0.38,0.85,0.03,3.12,0.66,0.09,0.17
O=C1c2ccc(Nc3ccc(F)cc3F)cc2CCc2ccc(OC[C@H](O)CO)cc21 [Skepinone-L],-0.62,1.02,-0.73,0.27,0.6,0.4,-0.23,0.53,0.41,-0.05
Cc1[nH]c(/C=C2\C(=O)Nc3ccc(S(=O)(=O)N(C)c4cccc(Cl)c4)cc32)c(C)c1C(=O)N1CCN(C)CC1,0.72,9.11,,0.18,0.55,-0.03,-6.47,1,0.23,0.81
CC(C)(C#N)c1ccc(N2C(=O)OCc3cnc4ccc(-c5cnc6ccccc6c5)cc4c32)cc1,0.16,1.96,-0.65,0.5,0.58,0.71,0.44,0.89,1.76,0.63
CCCCCCCCCCCCCCCCCCOP(=O)([O-])OC1CC[N+](C)(C)CC1 [Perifosine (KRX-0401)],-0.56,-0.07,,-1.23,-0.15,-0.61,,0.39,-2.82,-2.65
CC(C)[C@H](CO)Nc1nc(Nc2cccc(Cl)c2)c2ncn(C(C)C)c2n1 [Purvalanol A],1.65,4.54,10.1,1.68,2.51,0.79,2.99,0.25,0.14,-0.31
CC(C)(O)CNc1ncc(-c2ccnc(Nc3ccnc(Cl)c3)n2)c(CC2CC2)n1,0.07,7.44,0.09,0.75,0.41,0.5,4.77,0.62,0.78,0.71
"Cc1[nH]c(/C=C2\C(=O)Nc3ccccc32)c(C)c1CCC(=O)O [Orantinib (TSU-68, SU6668)]",0.84,9.92,0,0.62,1.03,0.68,,0.6,1.28,0.28
COc1ccc(Cl)c(Nc2nc3ccccc3nc2NS(=O)(=O)c2cccc(NC(=O)C(C)(C)N)c2)c1 [Pilaralisib (XL147)],2.01,2.9,2.11,0.49,0.75,1.75,1.96,2.03,0.12,0.54
c1cncc(CN2CCC(n3ncc4c(N5CCOCC5)nc(-c5ccc6[nH]ccc6c5)nc43)CC2)c1,0.55,0.6,-2.75,0.6,0.62,-0.19,-0.3,0.42,0.64,0.16
